Measured values published in PubChem BioAssay (NCI).
Compounds without any hit were thinned out: in the full panel of roughly 83,000, 20% have a hit.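 Assay: single dose, 48 h. Readout: percent growth (0 = no net growth; negative = cell death). Active: <10.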 A number with no mark means an inactive call. The source made the active and inactive calls.

The compounds below were run on MOLT-4 leukemia (assay: NCI-60 one-dose screen, 48 h (100 = growth as untreated, 0 = no growth, -100 = all killed)). Settings: 10 µM unless noted.
Procedure: Growth inhibition of the MOLT-4 human tumor cell line is measured as a screen for anti-cancer activity. Cells are grown in 96 well plates and exposed to the test compound for 48 hours. Compounds are tested at a single concentration, which is 10^-5 M for most compounds. The reported endpoint is percent growth (GI% or GIPRCNT), where numbers from 0 - 100% represent growth inhibition, and numbers from -100% - 0 represent cell death. For example, a value of 40 represents 60% growth inhibition. A value of 0 means no net growth occurred over the course of the experiment. A value of -40 indicates 40% of cells at the beginning of the experiment died by the end of the experiment. A value of -100 means all cells are dead at the end of the experiment.
NCI-60 Human Tumor Cell Lines Screen was performed using the standard one-dose NCI protocol, which is described in more detail at https://dtp.cancer.gov/discovery_development/nci-60/default.htm.
Compounds with GIPRCNT values below 10 were considered active. Activity score was based on GIPRCNT using the following formula: […]
Score is 0 for GIPRCNT values of 100 or above, 50 for GIPRCNT values of 0, and 100 for GIPRCNT values of -100.

| Structure (SMILES) | growth |
| --- | --- |
| Cc1ccc(NC(=O)CN2CCOCC2)cc1Cl | 90.2% |
| COc1ccc2c(c1)/C(=C/c1c(-c3cc(OC)c(OC)c(OC)c3Br)nc3sccn13)C(=O)N2 | 73.2% |
| COc1ccc(-c2nn(-c3ccc(NC(=O)c4ccc(Cl)c(C(F)(F)F)c4)cc3)cc2-c2ccncc2)cc1Cl | 1.35% (active) |
| Nc1ncc(-c2ccc3ncnc(Nc4cncc(Cl)c4)c3c2)cn1 | 77.8% |
| Clc1ccc2c(NCCNc3nc(Cl)nc4ccccc34)ccnc2c1 | -52.4% (active) |
| Nc1nc(=S)ss1 | 90.4% |
| C=C1C(=O)O[C@H]2[C@H]1CC/C(COC(=O)c1ccccc1)=C\CC[C@@]1(C)O[C@@H]21 | -22.2% (active) |
| CCCCOc1c(N)cc(Cl)cc1C(=O)OCCN(CC)CC | 58.4% |
| CCC(C)Nc1ccc(N)cc1 (stereo not given) | -13.7% (active) |
| C=C1C(=O)O[C@H]2[C@H]1CC/C(COC(=O)CCCC(=O)OC/C1=C/CC[C@@]3(C)O[C@H]3[C@H]3OC(=O)C(=C)[C@@H]3CC1)=C\CC[C@@]1(C)O[C@@H]21 | -19.1% (active) |
| COc1cc(/C=C/C(=O)c2ccc(Oc3ncnc4ccccc34)cc2)cc(OC)c1OC | 62.3% |
| C=C1C(=O)O[C@H]2[C@H]1CC/C(COC(=O)c1cc(OC)c(OC)c(OC)c1)=C\CC[C@@]1(C)O[C@@H]21 | -14.8% (active) |
| COC1=C(OC)C(=O)C=CC1=O | 12.6% |
| O=C(O)c1ccc2nc(-c3ccc(OCCCCCOc4ccc(-c5nc6ccc(C(=O)O)cc6[nH]5)cc4)cc3)[nH]c2c1 | 87.7% |
| CCCCCCCCCCCCCCCCNc1ccccc1 | 43.1% |
| O=C(C[n+]1cccc(Br)c1)c1ccc2c(c1)CCCC2 | 86.2% |
| O=C(COc1ccc(Cl)cc1Cl)N1N=C(c2ccc(Cl)cc2Cl)CC1(O)c1cc(F)c(Cl)cc1Cl (stereo not given) | -47.9% (active) |
| O=C(Nc1ccccc1Cl)c1c[nH]c(=O)c(-c2ccc(N3CCCOC4(CC4)C3)cc2)c1 | 48.1% |
| CC(C)CNCC(=O)Nc1ccc(Cc2ccc(NC(=O)CNCC(C)C)cc2)cc1 | 23.1% |
| CN(C)CCS(=O)(=O)Nc1cc(-c2ccc3ncnc(Nc4ccc(F)c(Cl)c4)c3c2)cnc1Cl | -36.7% (active) |

| Structure (SMILES) | growth |
| --- | --- |
| COc1ccc(SC2c3ccc(O)cc3Oc3nc(N)c(C#N)c(N)c32)cc1 (stereo not given) | 67.7% |
| Cc1nssc1=S | 99.8% |
| CCNc1ncnc2n[nH]nc12 | 100% |
| COc1ccc(C[C@H](N)C(=O)N[C@@H]2[C@@H](CO)OC(n3cnc4c(N(C)C)ncnc43)[C@@H]2O)cc1 (stereo not given in full) | -22.3% (active) |
| Cc1nccc2c3ccc(OCc4cn(-c5ccc(Br)cc5)nn4)cc3n(CCCc3ccccc3)c12 | 41.2% |
| c1cncc(-c2nc3ccccc3[nH]2)c1 | 97.4% |
| C[C@H]1C=C(C[C@@H](O)CCCCCCCCCC[C@@H](O)[C@H]2CCC(=O)O2)C(=O)O1 | 112% |
| Clc1ccc(OCc2nc(-c3ccccc3)n[nH]2)c(Cl)c1 | 98.7% |
| CC(=O)c1ccc2c(c1)C1C=CCC1[C@H](c1cc3c(cc1Br)OCO3)N2 (stereo not given in full) | 7.5% (active) |
| CN1C(=O)C2(NN=C(c3cccc4ccccc34)S2)c2ccccc21 (stereo not given) | 2.9% (active) |
| Cc1[nH]c2ccc(F)cc2c1CCNC(=O)C1CCN(C(=O)c2ccc(-c3ccccc3)cc2)CC1 | 26.9% |
| CCN(CC)CCC(C(=O)O)(c1ccccc1)c1ccccc1 | 89.4% |
| CC(C)Cn1cnc2c3ccccc3nc(NCn3nc(-c4cc(Cl)cc(Cl)c4Cl)oc3=S)c21 | 20.4% |
| O=C(Nc1ccc(-n2ccc3c(NC(=O)c4ccccc4)nccc32)cc1)c1cccc(C(F)(F)F)c1 | 18.6% |
| Nc1nc(Nc2ccc(OCc3cccc(F)c3)cc2)c2c(n1)[nH]c1ccc(O)cc12 | -28% (active) |
| CC(C)[C@@H]1NC(=O)[C@]2(C)CSC(=N2)c2ccnc(c2)CNC(=O)C[C@@H](/C=C/CCS)OC1=O | 8.13% (active) |
| COc1ccc(-c2nn(-c3ccc(NC(=O)Nc4cc(C(F)(F)F)cc(C(F)(F)F)c4)cc3)cc2-c2ccncc2)cc1Cl | 6.78% (active) |
| CC(/C=C/C=C(\C)[C@H](O)[C@H](C)C(=O)O[C@H]1C[C@H](C)C=C2C=C[C@@]3(C)O[C@@H](O)CC(=O)[C@]3(C)[C@H]21)=C\C=C\C(=O)O | 1.42% (active) |
| COc1ccc(Cl)cc1NC(=O)c1cc2c(n1C)-c1nc(NC(=O)C(C)C)sc1CC2 | 80.2% |
| CC[C@@]1(O)C(=O)OCc2c1cc1n(c2=O)Cc2c-1nc1ccccc1c2/C=N/OC(C)(C)C | -10.6% (active) |
